Results: PubChem BioAssay AID1035475 (Broad Institute, 2014)
Measured potencies and affinities stand elsewhere. Results filed as inconclusive are left out. Calls of active or inactive are those of the source.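 How the source made its calls: active means fluorescent signal drops by 40% or more, counted as a hit; inconclusive means no clear call, values can overlap the other calls; inactive means the rest, including any activity in the opposite direction.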

Test: blockers of FN fibrillogenesis by fibroblasts – AH1F cells, Alexa488-FN fluorescence, cherry-picks, dose response (AID 1035475);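 further: AH1F fibroblasts incorporating labeled fibronectin into their extracellular matrix; 0% = neutral control wells and -100% = wells without labeled fibronectin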
Conditions: Alexa488-fibronectin deposition fluorescence, overnight; series mostly up to 35 µM; activity change, negative = inhibition: at the top concentration

Row | Structure (SMILES) | activity change, negative = inhibition
1 | COc1ncccc1C(=O)NC1CCCc2c1cnn2-c1ccc(C)c(C)c1 (stereo not given) | -16.2% (inactive)
2 | C[C@H](O)C#Cc1ccc2c(c1)O[C@@H](CN(C)C)[C@H](C)CN([C@H](C)CO)S2(=O)=O | 26.9% (inactive)
3 | CCc1ccc(NC(=O)CSc2nnc(-c3ccco3)o2)cc1 | -11.6% (inactive)
4 | CO[C@H]1CN(C)C(=O)c2cc(NC(=O)Nc3cc(Cl)cc(Cl)c3)ccc2OC[C@@H](C)NC[C@H]1C | -22.9% (inactive)
5 | O=S(=O)(c1cccc(F)c1)N1CC[C@@H]2[C@H]1c1cc(-c3cccc(F)c3)ccc1N[C@@H]2CO | 10.5% (inactive)
6 | N#C[C@H]1[C@H](c2ccccc2C2=CCCCC2)[C@H](CO)N1S(=O)(=O)c1ccccc1 | 23.3% (inactive)
7 | O=C(CN1CCCC1)Nc1ccc(Oc2ccc(NC(=O)CN3CCCC3)cc2)cc1 | -14.8% (inactive)
8 | CCN1CCN(C(c2ccccc2)c2nnnn2Cc2ccccc2)CC1 (stereo not given) | -10.2% (inactive)
9 | O=c1c2cc(N3CCOCC3)ccc2[nH]c(=S)n1Cc1ccc(Cl)cc1 | -36.2% (inactive)
10 | Cc1cc(C)c(S(=O)(=O)Nn2cnnc2)c(C)c1 | -8.32% (inactive)
11 | COc1ccc(-c2oc3ncnc(NCCCN4CCOCC4)c3c2-c2ccc(OC)cc2)cc1 | -21.5% (inactive)
12 | COC(=O)C[C@H]1CC[C@@H]2[C@@H](COc3ccc(NC(=O)Cc4cccs4)cc3C(=O)N2C)O1 | 33% (inactive)
13 | COCC(C)n1c(SCc2nc(N)nc(Nc3ccccc3C)n2)nc2ccccc2c1=O (stereo not given) | -35.8% (inactive)
14 | O=C(Nc1ccc(Cl)cc1)N1C[C@H]2[C@@H](c3ccccc31)[C@H](CO)N2CC1CCCC1 | 40.8% (inactive)
15 | Cc1cc(C)n2ncc(C(=O)NCc3ccc(Cl)cc3)c2n1 | -4.49% (inactive)
16 | C[C@H]1CN([C@@H](C)CO)C(=O)c2cc(-c3ccccc3)cnc2O[C@H]1CN(C)Cc1ccccc1 | 34.5% (inactive)
17 | C[C@@H]1CN([C@@H](C)CO)C(=O)c2cc(NC(=O)CCCN(C)C)ccc2O[C@H]1CN(C)Cc1ccc(-c2ccccc2)cc1 | -2.69% (inactive)
18 | COC(=O)C[C@H]1CC[C@H]2[C@H](COc3ccc(NC(=O)Cc4cccs4)cc3C(=O)N2C)O1 | 16.8% (inactive)

Row | Structure (SMILES) | activity change, negative = inhibition
19 | CC(C)C(=O)Nc1ccc2c(c1)C(=O)N(C)[C@@H]1CC[C@H](CC(=O)O)O[C@@H]1CO2 | 51.2% (inactive)
20 | C[C@@H]1CN([C@@H](C)CO)C(=O)c2cccc(NC(=O)Nc3ccc(C(F)(F)F)cc3)c2O[C@H]1CN(C)C(=O)Nc1cccc2ccccc12 | -29.2% (inactive)
21 | C[C@@H](O)C#Cc1ccc2c(c1)O[C@@H](CN(C)C)[C@@H](C)CN([C@@H](C)CO)S2(=O)=O | 21.2% (inactive)
22 | CO[C@@H]1CN(C)C(=O)c2cc(NC(=O)Nc3ccc(Cl)c(Cl)c3)ccc2OC[C@H](C)NC[C@@H]1C | 28.4% (inactive)
23 | COc1ccc(C)cc1N(CC(=O)Nc1cccc(N(C)S(C)(=O)=O)c1)S(C)(=O)=O | -10.8% (inactive)
24 | C[C@H](CO)N1C[C@H](C)[C@H](CN(C)C(=O)c2cccc(F)c2)Oc2ncc(-c3ccccc3)cc2C1=O | 25% (inactive)
25 | CO[C@@H]1CN(C)C(=O)c2cc(NC(=O)Nc3ccc(Cl)c(Cl)c3)ccc2OC[C@@H](C)NC[C@@H]1C | 28.6% (inactive)
26 | Cc1cccc(NC(=O)Nc2ccc(S(=O)(=O)Nc3onc(C)c3C)cc2)c1 | -8.12% (inactive)
27 | C[C@H]1CN([C@@H](C)CO)C(=O)c2cc(NC(=O)C3CCCCC3)ccc2O[C@H]1CN(C)Cc1ccc(-c2ccccc2)cc1 | 9.85% (inactive)
28 | N#C[C@@H]1[C@@H](c2ccccc2C2=CCCCC2)[C@@H](CO)N1S(=O)(=O)c1ccccc1 | 35.2% [at 30 µM] (inactive)
29 | CO[C@@H]1CN(C)C(=O)c2cc(NC(=O)Nc3cc(Cl)cc(Cl)c3)ccc2OC[C@@H](C)NC[C@@H]1C | 8.56% (inactive)
30 | CCOC(=O)c1cnc(SCc2nc(N)nc(Nc3ccc(OC)cc3)n2)nc1N | -30.6% (inactive)
31 | Cc1ccc(S(=O)(=O)N2CC[C@H]3[C@H](CO)Nc4ccc(-c5cccc(C(=O)N(C)C)c5)cc4[C@H]32)cc1 | -23.6% (inactive)
32 | Cc1ccc(Nc2nnc(SCc3ccccc3)s2)cc1 | -41% (inactive)
33 | C[C@H](CO)N1C[C@H](C)[C@@H](CN(C)C(=O)c2cccc(F)c2)Oc2ncc(-c3ccccc3)cc2C1=O | 20.2% (inactive)
34 | Cc1ccc(O)c(-c2cc(-c3cccc(Br)c3)n[nH]2)c1 | -18.4% (inactive)
35 | Cc1ccc([N+](=O)[O-])cc1NC(=O)CN(C(=O)c1ccccc1Cl)C1CCCCC1 | -14.8% (inactive)
